CYP2C9 activ: activators of human CYP2C9; recombinant CYP2C9, luciferin-H conversion, luminescence; stronger effect = higher value; factor 1 = untreated enzyme, 0 = blocked; activation factor at 5 µM; actives 1.4% (n = 96,000); AID 1024;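 active means activation factor of 2 or more for CYP2C9 at a 5 µM dose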;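 further: 0 = sulfaphenazole-blocked wells and 1 = vehicle-only wells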
PostGolgi yeast: growth inhibition of a yeast mutant, post-Golgi transport screen; inhibition, % at 10 µM; post-Golgi transport phenotypic cell assay; AID 739; actives 0.9% (n = 98,000);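 further: yeast cells grown in 1536-well plates; yeast grown about 18 h at 30C before absorbance read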
PostGolgi ctrl: inhibits growth of the yeast control strain; inhibition, % at 10 µM; efflux-deficient yeast background strain, growth absorbance A615, 16 h; actives 5% (n = 98,000)
CYP2C19 inhib: inhibitors of human CYP2C19. AID 778. CYP2C19 Supersomes, luciferin-H EGE luminescence, 30 min. inhibition, % at 5 µM. actives 21% (n = 96,000);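 active means CYP2C19 inhibition above a set limit at 5 µM in the primary screen, cut at about 50% in these data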;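 further: plate controls were negative control wells for no effect and 2.5 mM tranylcypromine positive control for full effect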
Target sequence (P33261 whole entry, looked up): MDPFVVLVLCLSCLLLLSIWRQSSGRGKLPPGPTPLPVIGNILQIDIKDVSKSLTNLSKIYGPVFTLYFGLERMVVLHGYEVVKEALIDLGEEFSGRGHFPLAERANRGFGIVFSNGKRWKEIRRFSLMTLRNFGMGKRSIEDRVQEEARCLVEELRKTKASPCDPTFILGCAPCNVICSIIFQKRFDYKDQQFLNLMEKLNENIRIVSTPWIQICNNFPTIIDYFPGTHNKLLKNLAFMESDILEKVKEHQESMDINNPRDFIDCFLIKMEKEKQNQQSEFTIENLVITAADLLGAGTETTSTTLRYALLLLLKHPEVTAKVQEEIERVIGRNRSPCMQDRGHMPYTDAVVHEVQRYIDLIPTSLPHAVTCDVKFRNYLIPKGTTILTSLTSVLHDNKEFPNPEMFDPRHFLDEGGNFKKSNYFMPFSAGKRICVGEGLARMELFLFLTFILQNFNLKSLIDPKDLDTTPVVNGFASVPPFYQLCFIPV
CYP2C19 activ: cytochrome P450 2C19 (human) activation; recombinant CYP2C19, luciferin-H EGE luminescence; stronger effect = higher value; 0 = fully inhibited enzyme, 1 = untreated enzyme; AID 1025; 96,000 tested, under 10 active; P33261; activation factor at 5 µM;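 active means activation factor of at least 2 at 5 µM in the primary screen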;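 further: 0 = wells with 2.5 mM tranylcypromine and 1 = vehicle-only wells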
CYP2C9 inh: inhibitors of human CYP2C9. P11712. CYP2C9 Supersomes, luciferin-H conversion, luminescence. inhibition, % at 5 µM. actives 20% (n = 96,000). AID 777;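 active means blocking of liver enzyme CYP2C9 beyond about 50% at 5 µM, limit read from the data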
An asterisk follows results filed as active; / = not tested or not shown. Not all results are given here. Unless noted, no stated cut-off is given here; in the data, active means inhibition above about 30%; inactive means the rest.

SMILES	CYP2C9 activ	PostGolgi yeast	PostGolgi ctrl	CYP2C19 inhib	CYP2C19 activ	CYP2C9 inh
COc1ccc(N2CCN(C(=O)Nc3ccc(S(=O)(=O)N(C)C)cc3)CC2)cc1	1	-2	-10	2	1	-2
CC(NC(=O)CSc1nc2ccccc2c(=O)n1CCCO)c1ccccc1 (stereo unspecified)	0.1	-1	1	72*	0.3	90*
CSc1ccccc1NC(=O)CSc1nnnn1-c1ccccc1SC	3.1*	1	5	30	0.7	-209
CCCCc1ccc(NS(=O)(=O)N(C)C)cc1	0.1	12	11	65*	0.4	94*
Cc1c(C#N)c2ccccc2n1CC(=O)N1CCc2ccccc2C1	0.7	/	/	0	1	28
CCS(=O)(=O)N1CCCC(C(=O)NC2CCC(C)CC2)C1 (stereo unspecified)	1	0	3	27	0.7	1
COc1cccc(Cn2nnc(C(=O)NCc3ccccc3Cl)c2N)c1	2.9*	-5	20	23	0.8	-190
O=C(c1cccc(F)c1)N1CCN(Cc2c[nH]c3ccccc23)CC1	0.9	-11	8	37	0.6	12
CCc1ccc2[nH]c(=O)c(C(c3nnnn3CCOC)N3CCN(c4ccccc4)CC3)cc2c1 (stereo unspecified)	0.3	7	5	49	0.5	69*
CN(C(=O)CSc1nnc(Cc2cccc3ccccc23)n1N)C1CCS(=O)(=O)C1 (stereo unspecified)	2*	-2	9	-16	1.2	-98
CCc1ccc2[nH]c(=O)c(CN(CCCN3CCOCC3)C(=O)Nc3cccc(Cl)c3)cc2c1	0.8	23	2	32	0.7	23
COc1ccc(CNc2nc3nc(C)c(Cl)c(=O)n3[nH]2)cc1OC	0.2	1	1	-14	1.1	76*
CC(=O)N1CCc2cc(C(=O)CN3CCN(C(=O)c4ccco4)CC3)ccc21	0.6	-2	0	23	0.8	43
Cc1nc2c(C#N)c(C)[nH]n2c(=O)c1Cc1ccccc1	0.4	10	37*	-9	1.1	63*
Cc1ccc(NC(=O)c2ccc(CSc3nnc(C)s3)cc2)cc1	/	-7	-3	/	/	/
COc1cccc(CN2C(=O)N(C(C)C)C(N(O)C(=O)NC(C)C)C2(C)C)c1OC (stereo unspecified)	0.9	-7	6	-1	1	11
CCOc1ccccc1C(=O)Nc1ccccc1O	5.7*	0	17	27	0.7	-469
Cc1cccc(NCN2C(=O)C3C4C=CC(C4)C3C2=O)c1 (stereo unspecified)	1	21	33*	11	0.9	-3
COC(=O)[C@H](CCSC)NC(=O)Nc1ccc(C)cc1	0.9	-1	-1	60*	0.4	12
Cc1ccc(N(CC(=O)N2CCN(c3ccc(F)cc3)CC2)S(=O)(=O)c2c(C)nn(C)c2C)cc1	1.6	-5	0	85*	0.1	-60
CCCC(=O)Nc1ccc2oc(-c3ccc(OC)c(Br)c3)nc2c1	1.5	7	7	29	0.7	-53
CCOc1ccc(-c2nnc(N)o2)cc1	1.1	10	19	-2	1	-13
COC1CCCCC1Nc1cc(C)cc(C)c1 (stereo unspecified)	1	10	-1	11	0.9	4
CC(C)Oc1snc(Cl)c1C(N)=O	1.1	8	-10	15	0.9	-11
COc1ccc2c(c1OC)C(=O)OC2Nc1ncc(Br)cc1Br (stereo unspecified)	1	-1	3	0	1	1
SMILES	CYP2C9 activ	PostGolgi yeast	PostGolgi ctrl	CYP2C19 inhib	CYP2C19 activ	CYP2C9 inh
Cc1ccc(-c2nn3c(C)nnc3c3ccccc23)cc1S(=O)(=O)N(C)CCO	0.1	0	12	3	1	86*
Cc1ccc(C(=O)N(c2ccccn2)C(C)c2ccco2)cc1 (stereo unspecified)	0.7	1	-2	80*	0.2	29
Fc1ccc(Oc2cc(N3CCOCC3)nc(-c3ccccc3)n2)c(F)c1	1.1	-6	29	1	1	-9
Cc1ccc2nc(-c3ccc(NC(=O)Cc4cccs4)cc3)[nH]c2c1	0.6	-5	-1	3	1	44
COC(=O)c1cc2sc(Cl)cc2n1Cc1nc(-c2cccc(C)c2)oc1C	0.9	-6	13	-9	1.1	12
OCC1(c2cc(C(F)(F)F)n[nH]2)CCCCC1	0.8	10	3	22	0.8	22
O=C(NCc1ccco1)c1cccs1	0.9	-4	-2	13	0.9	11
C/C(CC(O)c1ccc2ccccc2n1)=N/O (stereo unspecified)	0.9	-4	6	1	1	8
Cc1ccc2cc(CN(CCO)Cc3nnnn3Cc3ccc(F)cc3)c(=O)[nH]c2c1	0.6	37*	-5	32	0.7	42
COc1ccc(N2C(=O)CC(N3CCN(C4CCc5ccccc5C4)CC3)C2=O)cc1 (stereo unspecified)	1	4	-3	3	1	-3
CC(=O)N(C)c1ccc(NC(=O)c2ccco2)cc1	1	2	2	-1	1	4
CC1(C)CC(CC(=O)O)(c2ccccc2)CCO1 (stereo unspecified)	1	0	-4	6	0.9	3
Cc1csc(NC(=O)c2cccn2C)n1	0.9	-4	31*	38	0.6	6
Cc1occc1C(=O)Nc1ccc(S(=O)(=O)N2CCN(C)CC2)cc1	0.8	-17	1	16	0.8	21
COc1ccc(C(C(=O)NC2CCCCC2)N(C(=O)c2cccs2)c2ccc3c(c2)OCO3)cc1 (stereo unspecified)	0.5	-7	0	26	0.7	53*
CSc1oc(-c2ccccc2)nc1C(N)=O	/	-3	2	/	/	/
O=C(O)c1cccc(NS(=O)(=O)c2cccc3nsnc23)c1	0.6	5	8	8	0.9	39
O=C(NNC1CC(=O)N(c2ccc3c(c2)OCCO3)C1=O)c1ccccc1 (stereo unspecified)	0.9	-5	-4	6	0.9	6
N#CCN1CCN(CC(=O)Nc2ccc(OCc3ccccc3)cc2)CC1	0.6	-3	0	22	0.8	44

Screening results as filed in PubChem BioAssay.
